This is an account of results in PubChem BioAssay (EPA / NIEHS).

Activity calls are given as the source filed them. The calls were made as follows: active = hit-call score of the fitted dose curve at least 0.9, where 1 is the maximum; inactive = score below 0.9.

Read-out in this assay: Matrix Metallopeptidase 9 (MMP9), MMP9 (gene 4318)
Put plainly: BSK_BF4T_MMP9: BioMAP Diversity Plus: BF4T Assay for Matrix Metallopeptidase 9 (MMP9) Biomarker Activity (AID 2284276). Conditions: primary human bronchial epithelial cells with fibroblasts. The method, then:
BSK_BF4T is a cell-based, multiplexed-readout assay that uses bronchial epithelial cells and dermal fibroblasts, a human vascular primary cell, with measurements taken at 24 hours after chemical dosing in a microplate: 96-well plate.BSK_BF4T_MMP9 is an assay component measured in the BSK_BF4T assay. It measures MMP-9 antibody related to regulation of gene expression using ELISA technology.Data from the assay component BSK_BF4T_MMP9 was analyzed at the endpoint, BSK_BF4T_MMP9, in the positive analysis fitting direction relative to DMSO as the negative control and baseline of activity. Using a type of binding reporter, gain or loss-of-signal activity can be used to understand protein changes. To generalize the intended target to other relatable targets, this assay endpoint is annotated to the 'protease' intended target family, where the subfamily is 'matrix metalloproteinase'.
The levels of cell surface (or secreted, indicated by the prefix "s") biomarker endpoints were measured by ELISA. Overt cytotoxicity to cells in confluent adherent cultures (all systems other than the BT system) was assessed by measuring total protein levels using sulforhodamine B (SRB) staining in parallel cultures at the time of biomarker measurements, indicated as SRB endpoints. For proliferation assays for adherent cell types, individual cell types are cultured at sub-confluence and relative cell numbers quantified by SRB staining at time points optimized for each system (48 h: 3C and CASM3C systems; 72 h: BT and HDF3CGF systems; 96 h: SAg system). SRB was performed by staining cells with 0.1% SRB after fixation with 10% TCA and reading wells at 560 nm.Viability and proliferation of PBMC (T cells) was quantified by Alamar Blue reduction for the SAg and BT systems. For PBMC viability (referred to as PBMC Cytotoxicity within the assay endpoint names), cells were plated (75,000/well in a 96-well plate) and then chemical samples added for 1 h before addition of activators, SEB and TSST-1 (20 ng/mL final concentration each). Cells were incubated for 90 h. Then, Alamar Blue (20 uL/well) (Invitrogen, Cat DAL1100) was added for 6 h, and the plates were read with a fluorescence microplate reader at 546/580 nm (excitation/emission). For PBMC proliferation, cells were plated and activated as above but incubated for only 16 h prior to addition of Alamar Blue. Plates were read after 6 h.
Take `NCC(F)(F)C(F)(F)C(F)(F)C(F)(F)F`: the outcome was inactive.
Consider `OCCC(F)(F)C(F)(F)C(F)(F)C(F)(F)F`, for which the result was inactive.
For the compound `FC(F)=C(F)C(F)(F)C(F)(F)C(F)(F)C(F)(F)C(F)(F)C(F)(F)F`, the result was inactive.
Regarding `O=C(Cl)C(F)(F)C(F)(F)C(F)(F)C(=O)Cl`, the outcome was inactive.
Regarding `FC(F)C(F)(F)COCC1CO1` (stereo not given), the result was inactive.
In the case of `FC(F)(F)COC(OCC(F)(F)F)OCC(F)(F)F` it was “inactive”; in that of `O=S(=O)(O)CCC(F)(F)C(F)(F)C(F)(F)C(F)(F)C(F)(F)C(F)(F)F`, “inactive”; in that of `C[Si](C)(C)C(F)(F)C(F)(F)C(F)(F)F`, “inactive”.
Consider `FC(F)(F)C(F)(F)C(F)(F)C(F)(F)C(F)(F)C(F)(F)I`, for which the result was inactive.
In the case of `OC(O)(C(F)C(O)(O)C(F)(F)F)C(F)(F)F` it was “inactive”.
